# Legend:
# Assay in all cases: DAPPL (digital affinity profiling via proximity ligation, sequencing); 10 mM Tris-HCl pH 7.5, 50 mM NaCl, 1 mM DTT, 4% glycerol, room temperature, 30 min; GST-TFs on glutathione beads, 16-mer random dsDNA library, 0.1% formaldehyde crosslink after washing; high values mean tight binding
# FLI1 = target: T1, FLI1 (Homo sapiens, UniProt Q01543 1-452); settings: protein: recombinant; tags: N-terminal GST; dsDNA, one strand shown
# T1 sequence: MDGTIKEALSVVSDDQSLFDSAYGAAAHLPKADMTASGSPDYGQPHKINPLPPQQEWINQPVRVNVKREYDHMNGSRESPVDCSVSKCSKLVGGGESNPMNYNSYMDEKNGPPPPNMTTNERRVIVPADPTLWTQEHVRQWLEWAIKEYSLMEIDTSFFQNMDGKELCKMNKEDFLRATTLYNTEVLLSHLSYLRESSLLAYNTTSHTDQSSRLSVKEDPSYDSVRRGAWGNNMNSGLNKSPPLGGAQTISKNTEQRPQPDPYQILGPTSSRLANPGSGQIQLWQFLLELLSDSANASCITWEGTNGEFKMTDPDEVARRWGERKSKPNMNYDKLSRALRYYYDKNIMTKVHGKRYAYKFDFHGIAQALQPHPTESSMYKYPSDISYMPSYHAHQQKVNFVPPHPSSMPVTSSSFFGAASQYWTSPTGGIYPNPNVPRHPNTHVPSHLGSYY
# In short: (§1)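 The binding signal reported is, for every hexamer, its read frequency for a factor over its read frequency for the tag-only sample. Reads came from pools of yeast-expressed, GST-fused human transcription factors on glutathione beads, barcoded with DNA and mixed with that sample, which were incubated with 200 nmole of a random double-stranded 16-mer DNA library in Tris/NaCl/DTT/glycerol buffer at room temperature for 30 min. After washing, the pools were crosslinked with 0.1% formaldehyde, proximity-ligated with BsaI/T4 ligase for 1 h at 37 °C, PCR-amplified and sequenced on an Illumina NextSeq500.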
# ELK1 = target: T2, ELK1 (Homo sapiens, UniProt P19419 1-428); settings: protein: recombinant; tags: N-terminal GST; dsDNA, one strand shown
# T2 sequence: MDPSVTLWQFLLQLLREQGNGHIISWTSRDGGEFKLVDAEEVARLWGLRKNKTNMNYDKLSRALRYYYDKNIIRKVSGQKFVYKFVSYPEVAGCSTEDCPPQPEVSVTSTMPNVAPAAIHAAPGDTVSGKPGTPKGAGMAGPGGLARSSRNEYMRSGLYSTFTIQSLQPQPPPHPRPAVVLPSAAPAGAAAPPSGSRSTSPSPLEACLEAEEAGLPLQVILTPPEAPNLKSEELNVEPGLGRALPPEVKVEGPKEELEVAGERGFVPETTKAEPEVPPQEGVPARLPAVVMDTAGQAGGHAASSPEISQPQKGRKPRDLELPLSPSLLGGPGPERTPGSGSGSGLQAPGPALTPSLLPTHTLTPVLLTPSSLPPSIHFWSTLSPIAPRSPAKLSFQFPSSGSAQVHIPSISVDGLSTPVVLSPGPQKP
# In short: as §1
# GABPA = target: T3, GABPA (Homo sapiens, UniProt Q06546 1-454); settings: protein: recombinant; tags: N-terminal GST; dsDNA, one strand shown
# T3 sequence: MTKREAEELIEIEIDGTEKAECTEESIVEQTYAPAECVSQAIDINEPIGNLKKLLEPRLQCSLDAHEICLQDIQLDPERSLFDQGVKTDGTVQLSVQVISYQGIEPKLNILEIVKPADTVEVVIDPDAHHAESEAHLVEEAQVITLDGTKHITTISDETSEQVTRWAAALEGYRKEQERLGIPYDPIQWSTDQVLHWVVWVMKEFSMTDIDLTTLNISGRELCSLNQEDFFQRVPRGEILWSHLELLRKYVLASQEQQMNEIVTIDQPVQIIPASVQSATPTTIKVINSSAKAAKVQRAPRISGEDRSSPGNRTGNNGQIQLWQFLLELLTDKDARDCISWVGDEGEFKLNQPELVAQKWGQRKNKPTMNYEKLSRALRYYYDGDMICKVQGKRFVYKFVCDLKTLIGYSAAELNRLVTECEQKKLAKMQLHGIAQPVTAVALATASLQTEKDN
# In short: as §1
# ERG = target: T4, ERG (Homo sapiens, UniProt P11308 1-479); settings: protein: recombinant; tags: N-terminal GST; dsDNA, one strand shown
# T4 sequence: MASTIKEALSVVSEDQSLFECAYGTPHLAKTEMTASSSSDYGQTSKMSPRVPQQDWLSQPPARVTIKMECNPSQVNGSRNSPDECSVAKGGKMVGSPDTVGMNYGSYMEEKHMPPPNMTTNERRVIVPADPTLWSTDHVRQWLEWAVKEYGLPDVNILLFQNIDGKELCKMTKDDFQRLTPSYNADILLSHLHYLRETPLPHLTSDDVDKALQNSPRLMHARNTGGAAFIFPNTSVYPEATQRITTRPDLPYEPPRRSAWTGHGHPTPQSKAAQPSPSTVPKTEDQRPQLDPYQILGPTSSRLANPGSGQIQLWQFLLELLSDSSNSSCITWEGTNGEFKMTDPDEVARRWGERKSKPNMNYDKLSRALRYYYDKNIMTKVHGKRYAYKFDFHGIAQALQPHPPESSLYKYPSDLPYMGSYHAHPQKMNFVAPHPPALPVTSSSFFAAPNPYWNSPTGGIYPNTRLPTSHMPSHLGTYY
# In short: as §1
# ELF1 = ELF1 (Homo sapiens, UniProt P32519 1-619); settings: protein: recombinant; tags: N-terminal GST; dsDNA, one strand shown
# In short: as §1
# EHF = target: T5, EHF (Homo sapiens, UniProt Q9NZC4 1-300); settings: protein: recombinant; tags: N-terminal GST; dsDNA, one strand shown
# T5 sequence: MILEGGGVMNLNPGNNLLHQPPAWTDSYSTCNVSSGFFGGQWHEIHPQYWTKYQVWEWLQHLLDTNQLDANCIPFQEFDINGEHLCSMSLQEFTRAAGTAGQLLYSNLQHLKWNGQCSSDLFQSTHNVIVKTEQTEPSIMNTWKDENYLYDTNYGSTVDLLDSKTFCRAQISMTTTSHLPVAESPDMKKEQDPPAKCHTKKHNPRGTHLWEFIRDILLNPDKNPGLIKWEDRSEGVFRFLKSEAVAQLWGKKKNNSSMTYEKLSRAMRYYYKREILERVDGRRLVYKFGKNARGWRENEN
# In short: as §1
# SPI1 = SPI1 (Homo sapiens, UniProt P17947 1-270); settings: protein: recombinant; tags: N-terminal GST; dsDNA, one strand shown
# In short: as §1
# SPIB = SPIB (Homo sapiens, UniProt Q01892 1-262); settings: protein: recombinant; tags: N-terminal GST; dsDNA, one strand shown
# In short: as §1
# ELK3 = target: T6, ELK3 (Homo sapiens, UniProt P41970 1-407); settings: protein: recombinant; tags: N-terminal GST; dsDNA, one strand shown
# T6 sequence: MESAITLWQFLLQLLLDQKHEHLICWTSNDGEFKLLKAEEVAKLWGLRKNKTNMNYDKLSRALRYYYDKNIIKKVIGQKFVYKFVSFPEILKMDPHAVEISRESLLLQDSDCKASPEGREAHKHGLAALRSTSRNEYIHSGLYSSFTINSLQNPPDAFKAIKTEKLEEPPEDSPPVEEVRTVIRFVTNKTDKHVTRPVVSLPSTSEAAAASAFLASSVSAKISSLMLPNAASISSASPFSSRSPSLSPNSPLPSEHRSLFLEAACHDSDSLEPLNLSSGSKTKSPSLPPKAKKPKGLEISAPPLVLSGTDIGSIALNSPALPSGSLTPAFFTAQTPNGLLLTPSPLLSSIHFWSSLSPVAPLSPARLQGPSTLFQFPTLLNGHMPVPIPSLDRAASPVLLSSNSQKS
# In short: as §1
# FEV = target: T7, FEV (Homo sapiens, UniProt Q99581 1-238); settings: protein: recombinant; tags: N-terminal GST; dsDNA, one strand shown
# T7 sequence: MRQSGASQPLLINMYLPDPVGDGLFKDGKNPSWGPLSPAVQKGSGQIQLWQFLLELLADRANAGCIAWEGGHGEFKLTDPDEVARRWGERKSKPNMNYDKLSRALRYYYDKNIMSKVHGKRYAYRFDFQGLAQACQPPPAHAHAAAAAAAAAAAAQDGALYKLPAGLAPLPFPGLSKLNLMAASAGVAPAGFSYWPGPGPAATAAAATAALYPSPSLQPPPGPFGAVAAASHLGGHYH
# In short: as §1
# ETV5 = ETV5 (Homo sapiens, UniProt P41161 1-510); settings: protein: recombinant; tags: N-terminal GST; dsDNA, one strand shown
# In short: as §1
# HSF1 = HSF1 (Homo sapiens, UniProt Q00613 1-529); settings: protein: recombinant; tags: N-terminal GST; chain copies: 3; dsDNA, one strand shown
# In short: as §1
# SPIC = target: T8, SPIC (Homo sapiens, UniProt Q8N5J4 1-248); settings: protein: recombinant; tags: N-terminal GST; dsDNA, one strand shown
# T8 sequence: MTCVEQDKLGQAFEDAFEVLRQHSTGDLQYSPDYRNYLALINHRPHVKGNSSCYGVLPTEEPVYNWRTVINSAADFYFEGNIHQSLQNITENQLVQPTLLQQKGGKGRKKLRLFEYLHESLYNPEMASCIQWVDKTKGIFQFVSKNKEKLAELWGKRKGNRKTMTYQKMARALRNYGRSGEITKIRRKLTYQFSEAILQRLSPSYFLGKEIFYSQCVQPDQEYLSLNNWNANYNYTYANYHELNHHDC
# In short: as §1
# ELF4 = ELF4 (Homo sapiens, UniProt Q99607 1-663); settings: protein: recombinant; tags: N-terminal GST; dsDNA, one strand shown
# In short: as §1
# ELK4 = target: T9, ELK4 (Homo sapiens, UniProt P28324-2 1-405); settings: protein: recombinant; tags: N-terminal GST; dsDNA, one strand shown
# T9 sequence: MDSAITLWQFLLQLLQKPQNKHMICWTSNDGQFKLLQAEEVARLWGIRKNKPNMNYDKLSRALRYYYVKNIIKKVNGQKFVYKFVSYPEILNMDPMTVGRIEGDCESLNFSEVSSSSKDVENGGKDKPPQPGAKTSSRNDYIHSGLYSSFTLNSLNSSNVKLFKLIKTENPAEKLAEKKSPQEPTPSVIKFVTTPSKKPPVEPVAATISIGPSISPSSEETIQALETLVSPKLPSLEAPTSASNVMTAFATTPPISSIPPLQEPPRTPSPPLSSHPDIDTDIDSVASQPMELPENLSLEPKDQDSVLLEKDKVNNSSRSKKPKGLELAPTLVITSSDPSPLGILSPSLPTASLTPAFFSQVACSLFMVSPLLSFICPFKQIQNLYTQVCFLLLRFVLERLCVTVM
# In short: as §1
# ETV2 = target: T10, ETV2 (Homo sapiens, UniProt O00321 1-342); settings: protein: recombinant; tags: N-terminal GST; dsDNA, one strand shown
# T10 sequence: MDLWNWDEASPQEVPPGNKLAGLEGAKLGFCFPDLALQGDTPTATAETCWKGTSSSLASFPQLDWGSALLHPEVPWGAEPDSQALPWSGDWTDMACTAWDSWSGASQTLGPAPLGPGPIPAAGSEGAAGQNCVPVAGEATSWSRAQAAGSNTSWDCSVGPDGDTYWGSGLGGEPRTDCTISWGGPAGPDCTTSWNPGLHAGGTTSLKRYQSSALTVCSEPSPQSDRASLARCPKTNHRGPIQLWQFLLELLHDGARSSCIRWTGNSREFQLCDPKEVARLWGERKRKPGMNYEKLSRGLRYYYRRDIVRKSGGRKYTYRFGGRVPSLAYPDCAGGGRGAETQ
# In short: as §1
# ELF3 = target: T11, ELF3 (Homo sapiens, UniProt P78545 1-371); settings: protein: recombinant; tags: N-terminal GST; dsDNA, one strand shown
# T11 sequence: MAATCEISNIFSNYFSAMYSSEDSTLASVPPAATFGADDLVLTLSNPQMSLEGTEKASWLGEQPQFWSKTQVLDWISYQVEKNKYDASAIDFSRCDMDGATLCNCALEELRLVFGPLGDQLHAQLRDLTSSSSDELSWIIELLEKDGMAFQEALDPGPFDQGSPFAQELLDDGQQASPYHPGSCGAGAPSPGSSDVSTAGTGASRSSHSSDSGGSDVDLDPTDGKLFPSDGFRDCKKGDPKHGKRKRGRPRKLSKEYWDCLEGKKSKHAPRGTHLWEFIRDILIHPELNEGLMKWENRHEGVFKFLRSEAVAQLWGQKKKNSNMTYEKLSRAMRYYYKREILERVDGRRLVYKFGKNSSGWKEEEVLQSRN
# In short: as §1
# ETV1 = ETV1 (Homo sapiens, UniProt P50549 1-477); settings: protein: recombinant; tags: N-terminal GST; dsDNA, one strand shown
# In short: as §1
# ELF4, sequence (Q99607 whole entry): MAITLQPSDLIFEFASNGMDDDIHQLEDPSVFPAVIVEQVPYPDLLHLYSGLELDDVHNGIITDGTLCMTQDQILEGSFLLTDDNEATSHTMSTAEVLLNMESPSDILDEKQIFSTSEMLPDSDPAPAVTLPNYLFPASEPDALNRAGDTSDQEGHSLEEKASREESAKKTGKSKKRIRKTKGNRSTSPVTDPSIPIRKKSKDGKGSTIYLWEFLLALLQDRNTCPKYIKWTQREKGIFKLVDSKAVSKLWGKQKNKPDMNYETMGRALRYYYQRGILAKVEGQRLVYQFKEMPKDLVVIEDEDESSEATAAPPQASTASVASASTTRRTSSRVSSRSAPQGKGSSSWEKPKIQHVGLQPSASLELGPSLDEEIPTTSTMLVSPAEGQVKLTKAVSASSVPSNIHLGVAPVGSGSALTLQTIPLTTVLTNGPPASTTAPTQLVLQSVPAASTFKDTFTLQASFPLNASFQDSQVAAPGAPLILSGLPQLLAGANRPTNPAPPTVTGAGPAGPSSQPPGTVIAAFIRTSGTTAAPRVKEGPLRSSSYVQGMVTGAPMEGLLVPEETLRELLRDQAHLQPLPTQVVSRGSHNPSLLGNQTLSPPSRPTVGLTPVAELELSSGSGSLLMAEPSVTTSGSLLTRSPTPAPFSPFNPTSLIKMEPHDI
# ELF1, sequence (P32519 whole entry): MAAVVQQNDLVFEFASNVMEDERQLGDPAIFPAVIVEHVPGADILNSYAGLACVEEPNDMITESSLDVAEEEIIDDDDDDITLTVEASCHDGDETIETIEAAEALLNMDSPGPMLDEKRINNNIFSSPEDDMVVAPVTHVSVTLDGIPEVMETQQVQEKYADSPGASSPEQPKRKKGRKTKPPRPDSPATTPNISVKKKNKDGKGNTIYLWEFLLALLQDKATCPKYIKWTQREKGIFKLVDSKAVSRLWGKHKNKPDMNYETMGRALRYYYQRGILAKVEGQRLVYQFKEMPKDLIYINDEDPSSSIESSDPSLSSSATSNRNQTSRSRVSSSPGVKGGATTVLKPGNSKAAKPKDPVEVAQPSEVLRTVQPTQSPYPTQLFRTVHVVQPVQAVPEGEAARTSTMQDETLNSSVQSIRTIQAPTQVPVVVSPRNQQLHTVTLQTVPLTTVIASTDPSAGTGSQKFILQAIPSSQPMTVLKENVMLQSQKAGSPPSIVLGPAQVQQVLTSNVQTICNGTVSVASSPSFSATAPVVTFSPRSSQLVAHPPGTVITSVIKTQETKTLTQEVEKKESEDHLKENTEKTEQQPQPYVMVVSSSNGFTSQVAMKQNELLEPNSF
# ETV1, sequence (P50549 whole entry): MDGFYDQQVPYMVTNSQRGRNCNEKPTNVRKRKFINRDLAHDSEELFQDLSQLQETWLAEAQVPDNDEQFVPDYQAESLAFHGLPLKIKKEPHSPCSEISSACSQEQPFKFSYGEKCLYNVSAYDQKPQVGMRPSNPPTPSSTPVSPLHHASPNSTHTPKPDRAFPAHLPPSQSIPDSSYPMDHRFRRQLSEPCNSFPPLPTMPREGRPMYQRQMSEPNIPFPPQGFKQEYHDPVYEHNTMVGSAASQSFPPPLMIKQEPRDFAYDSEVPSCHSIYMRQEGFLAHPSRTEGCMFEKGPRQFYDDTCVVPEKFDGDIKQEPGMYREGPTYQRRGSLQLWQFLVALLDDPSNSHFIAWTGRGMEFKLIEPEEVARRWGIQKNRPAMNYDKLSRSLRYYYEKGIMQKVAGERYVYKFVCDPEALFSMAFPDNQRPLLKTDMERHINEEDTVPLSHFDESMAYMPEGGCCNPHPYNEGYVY
# HSF1, sequence (Q00613 whole entry): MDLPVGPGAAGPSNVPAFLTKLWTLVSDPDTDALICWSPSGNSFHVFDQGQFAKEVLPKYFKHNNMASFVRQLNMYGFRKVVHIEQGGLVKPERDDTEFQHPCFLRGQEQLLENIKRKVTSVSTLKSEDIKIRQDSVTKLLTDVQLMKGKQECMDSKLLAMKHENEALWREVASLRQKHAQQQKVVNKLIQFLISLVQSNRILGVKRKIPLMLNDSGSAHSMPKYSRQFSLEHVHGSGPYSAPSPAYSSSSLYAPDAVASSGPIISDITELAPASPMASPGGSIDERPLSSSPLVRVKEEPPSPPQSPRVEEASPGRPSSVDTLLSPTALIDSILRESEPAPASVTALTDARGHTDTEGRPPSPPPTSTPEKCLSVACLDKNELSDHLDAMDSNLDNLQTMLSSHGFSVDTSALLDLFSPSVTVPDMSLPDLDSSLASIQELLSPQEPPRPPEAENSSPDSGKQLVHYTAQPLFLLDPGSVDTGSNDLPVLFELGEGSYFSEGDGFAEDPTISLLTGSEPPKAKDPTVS
# SPIB, sequence (Q01892 whole entry): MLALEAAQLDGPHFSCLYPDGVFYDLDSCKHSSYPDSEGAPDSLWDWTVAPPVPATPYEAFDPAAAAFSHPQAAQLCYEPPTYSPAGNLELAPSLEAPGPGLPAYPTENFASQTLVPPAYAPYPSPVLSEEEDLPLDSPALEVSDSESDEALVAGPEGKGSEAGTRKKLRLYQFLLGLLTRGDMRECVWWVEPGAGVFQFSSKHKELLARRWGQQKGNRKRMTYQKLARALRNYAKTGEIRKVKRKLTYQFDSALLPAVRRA
# ETV5, sequence (P41161 whole entry): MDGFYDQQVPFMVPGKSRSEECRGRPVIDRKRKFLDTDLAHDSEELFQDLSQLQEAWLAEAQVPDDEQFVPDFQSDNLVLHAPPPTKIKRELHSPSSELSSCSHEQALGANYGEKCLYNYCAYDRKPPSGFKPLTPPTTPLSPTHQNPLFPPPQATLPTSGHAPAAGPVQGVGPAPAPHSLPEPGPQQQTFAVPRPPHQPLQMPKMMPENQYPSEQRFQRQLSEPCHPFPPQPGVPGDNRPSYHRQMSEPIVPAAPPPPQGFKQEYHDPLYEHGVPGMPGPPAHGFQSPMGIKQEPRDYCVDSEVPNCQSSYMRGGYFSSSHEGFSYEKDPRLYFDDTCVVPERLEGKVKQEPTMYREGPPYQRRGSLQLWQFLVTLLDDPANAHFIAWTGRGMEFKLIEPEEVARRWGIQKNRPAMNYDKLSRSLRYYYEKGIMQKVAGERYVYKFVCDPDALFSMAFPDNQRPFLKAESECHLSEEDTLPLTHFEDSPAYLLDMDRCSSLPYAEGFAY
sequence,measurement,setting,value
GAAGAA,binding signal,FLI1,"1.03 fold enrichment (6-mer frequency, TF over GST control)"
same,binding signal,ELK1,"1.11 fold enrichment (6-mer frequency, TF over GST control)"
same,binding signal,GABPA,"1.14 fold enrichment (6-mer frequency, TF over GST control)"
same,binding signal,ERG,"1.19 fold enrichment (6-mer frequency, TF over GST control)"
same,binding signal,ELF1,"1.12 fold enrichment (6-mer frequency, TF over GST control)"
same,binding signal,EHF,"1.14 fold enrichment (6-mer frequency, TF over GST control)"
same,binding signal,SPI1,"1.13 fold enrichment (6-mer frequency, TF over GST control)"
same,binding signal,SPIB,"1.03 fold enrichment (6-mer frequency, TF over GST control)"
same,binding signal,ELK3,"1.13 fold enrichment (6-mer frequency, TF over GST control)"
same,binding signal,FEV,"1.08 fold enrichment (6-mer frequency, TF over GST control)"
same,binding signal,ETV5,"1.16 fold enrichment (6-mer frequency, TF over GST control)"
same,binding signal,HSF1,"1.46 fold enrichment (6-mer frequency, TF over GST control)"
same,binding signal,SPIC,"1.18 fold enrichment (6-mer frequency, TF over GST control)"
same,binding signal,ELF4,"1.15 fold enrichment (6-mer frequency, TF over GST control)"
same,binding signal,ELK4,"1.17 fold enrichment (6-mer frequency, TF over GST control)"
same,binding signal,ETV2,"1.2 fold enrichment (6-mer frequency, TF over GST control)"
same,binding signal,ELF3,"1.26 fold enrichment (6-mer frequency, TF over GST control)"
same,binding signal,ETV1,"1.2 fold enrichment (6-mer frequency, TF over GST control)"
